These results are taken from PubChem BioAssay (NCI).

Some test systems named below: NCI-H23 lung; NCI-H226 lung; NCI-H322M lung; HOP-62 NSCLC; NCI-H460 lung; HOP-92 NSCLC; NCI-H522 lung; A549/ATCC NSCLC; 786-0 renal; COLO 205 colon.
Holding throughout (experiment): NCI-60 one-dose screen, 48 h (100 = growth as untreated, 0 = no growth, -100 = all killed)
Common to all, as to settings: 10 µM unless noted

About 83,000 compounds went through this panel and 20% of them were active in at least one assay; those are over-represented in the sample as a whole.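 For each line, cells grew in 96-well plates with the test compound present at a single concentration for 48 hours.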 Values without a mark were called inactive. Active and inactive are the calls of the source. Rule for the calls: active = growth percent below 10; inactive = the rest.

On to `COC(=O)[C@H]1CCCN1C[C@@H](O)CN1C(=O)/C(=C\c2cc(OC)c(OC)c(OC)c2)c2ccccc21`, for which the growth was 106% in the experiment on NCI-H23 lung; 96.6% with NCI-H226 lung; 106% with NCI-H322M lung; 108% with HOP-62 NSCLC; 94.9% with NCI-H460 lung; 105% with HOP-92 NSCLC. Besides, the growth with NCI-H522 lung was 97.8%; with A549/ATCC NSCLC, 90.3%; with 786-0 renal, 101%; in the experiment with COLO 205 colon it was 121%.

Consider `COC(=O)CNC(=O)[C@H](Cc1ccccc1)NCc1ccncc1`, for which the growth in the experiment on NCI-H23 lung is 101%; with NCI-H226 lung, 109%; in the experiment with NCI-H322M lung, 101%; with HOP-62 NSCLC, 97.3%; in the experiment with NCI-H460 lung, 108%; with HOP-92 NSCLC, 103%. The growth in the experiment on NCI-H522 lung was 84.5%; in the experiment on A549/ATCC NSCLC, 85.6%; in the experiment with 786-0 renal it was 105%; in the experiment on COLO 205 colon, 109%.

Turning to `Cc1nc2ncnc(Cl)c2[nH]1`, the growth was 95.3% in the experiment on NCI-H23 lung; 101% with NCI-H226 lung; 98.2% in the experiment with NCI-H322M lung; 112% in the experiment on HOP-62 NSCLC; 104% with NCI-H460 lung; 77.7% with HOP-92 NSCLC. For the same compound, the growth was 91.3% in the experiment on NCI-H522 lung, 93.1% in the experiment on A549/ATCC NSCLC, 105% with 786-0 renal and 113% in the experiment with COLO 205 colon.

Regarding `OCc1cccc(-c2ccc3ncc(-c4nc(NC5CC5)ncc4F)n3c2)c1`, the growth with NCI-H23 lung is -16.3% (active); in the experiment on NCI-H226 lung it was 2.19% (active); in the experiment with NCI-H322M lung, -6.44% (active); in the experiment with HOP-62 NSCLC it was 2.21% (active); in the experiment on NCI-H460 lung, -4.33% (active); with HOP-92 NSCLC, -13.9% (active). The growth was -13.9% (active) in the experiment with NCI-H522 lung, -8.48% (active) in the experiment with A549/ATCC NSCLC, 6.46% (active) with 786-0 renal and -39.7% (active) with COLO 205 colon.

Take `Cc1ccc(Cl)cc1Nc1nc(C(F)(F)F)ccc1C(=O)N/N=C/c1cccnc1`: the growth in the experiment with NCI-H23 lung was 37.4%; in the experiment on NCI-H226 lung, 30.7%; in the experiment on NCI-H322M lung, 25.1%; in the experiment with HOP-62 NSCLC, 29.4%; in the experiment with NCI-H460 lung, 18.3%; in the experiment with HOP-92 NSCLC, 11.3%. The growth was -5.81% (active) in the experiment with NCI-H522 lung, 27.5% with A549/ATCC NSCLC, 2.05% (active) with 786-0 renal and 38.9% in the experiment on COLO 205 colon.

Consider `CC(=O)c1cc(O)c2ccccc2c1O`, for which the growth in the experiment on NCI-H23 lung is 85.9%; with NCI-H226 lung, 92.9%; with NCI-H322M lung, 105%; in the experiment with HOP-62 NSCLC it was 87.4%; in the experiment on NCI-H460 lung it was 103%; with HOP-92 NSCLC, 92.6%. Also, the growth in the experiment with NCI-H522 lung is 78.7%; with A549/ATCC NSCLC it was 99.7%; in the experiment with 786-0 renal, 97.8%; with COLO 205 colon, 116%.

As to `C[C@]12C=CC(=O)C=C1CCC1C2[C@@H](O)C[C@@]2(C)C1CC[C@]2(O)C(=O)COC(=O)CCC(=O)O` (stereo not given in full), the growth is 106% in the experiment with NCI-H23 lung; 84.6% in the experiment with NCI-H226 lung; 106% with NCI-H322M lung; 121% with HOP-62 NSCLC; 103% with NCI-H460 lung; 87.1% with HOP-92 NSCLC. Also, the growth is 103% in the experiment with NCI-H522 lung, 71.3% with A549/ATCC NSCLC, 102% with 786-0 renal and 124% in the experiment on COLO 205 colon.

Turning to `CCn1cc(C(=O)N/N=C/c2cccs2)c(=O)c2cc(F)c(N3CCNC(C)C3)c(F)c21` (stereo not given), the growth was 89.8% with NCI-H23 lung; 76% with NCI-H226 lung; 84.1% in the experiment on NCI-H322M lung; 72.4% in the experiment on HOP-62 NSCLC; 23.6% with NCI-H460 lung; 53.8% with HOP-92 NSCLC. Also, the growth with NCI-H522 lung was 71.1%; in the experiment with A549/ATCC NSCLC it was 44%; in the experiment on 786-0 renal, 67.8%; with COLO 205 colon, -41.7% (active).

Turning to `N#CC1C=CN(CC(N)=O)c2ccc3cccnc3c21` (stereo not given), the growth is 94.7% with NCI-H23 lung; 87.5% with NCI-H226 lung; 97.3% in the experiment on NCI-H322M lung; 95.2% with HOP-62 NSCLC; 103% with NCI-H460 lung; 98.3% in the experiment on HOP-92 NSCLC. Also, the growth in the experiment on NCI-H522 lung was 85.6%; in the experiment with A549/ATCC NSCLC, 88.9%; with 786-0 renal, 98.3%; in the experiment with COLO 205 colon, 80.3%.

Consider `O=C(c1cc2ccccc2o1)c1nn(-c2ccccc2)/c(=N/N=Cc2cn(-c3ccccc3)nc2-c2cc3ccccc3oc2=O)s1`, for which the growth with NCI-H23 lung was 99.4%; with NCI-H226 lung, 99.4%; in the experiment on NCI-H322M lung, 92%; with HOP-62 NSCLC it was 97.6%; in the experiment on NCI-H460 lung, 106%; in the experiment on HOP-92 NSCLC, 73.2%. Further, the growth with NCI-H522 lung is 88%; with A549/ATCC NSCLC, 106%; in the experiment on 786-0 renal, 103%; in the experiment on COLO 205 colon, 117%.

Regarding `CN(CCOc1ccc(C#N)cc1)CCOc1ccc(C#N)cc1`, the growth in the experiment on NCI-H23 lung was 56.5%; in the experiment on NCI-H226 lung, 62%; with NCI-H322M lung, 87.1%; with HOP-62 NSCLC, 46%; in the experiment on NCI-H460 lung it was 120%; in the experiment with HOP-92 NSCLC it was 63.3%. Besides, the growth in the experiment on NCI-H522 lung is 86.6%; with A549/ATCC NSCLC, 60.2%; in the experiment with 786-0 renal it was 26.3%; in the experiment with COLO 205 colon it was 52.1%.

Turning to `COc1cc2oc(-c3cccc(NC(=O)c4cccc(Br)c4)c3)cc(=O)c2c(OC)c1OC`, the growth in the experiment with NCI-H23 lung is 57.2%; with NCI-H226 lung it was 73.7%; in the experiment on NCI-H322M lung it was 76.4%; with HOP-62 NSCLC it was 55.5%; with NCI-H460 lung, 34.7%; in the experiment with HOP-92 NSCLC, 47.5%. The growth is 38.6% in the experiment with NCI-H522 lung, 49.3% with A549/ATCC NSCLC, 59% in the experiment with 786-0 renal and 57.8% in the experiment on COLO 205 colon.

As to `O=C1Nc2ccc(Br)cc2/C1=N/c1n[nH]c(=S)s1`, the growth with NCI-H23 lung is 93.3%; in the experiment with NCI-H226 lung, 99.4%; in the experiment with NCI-H322M lung, 107%; in the experiment on HOP-62 NSCLC it was 89%; with NCI-H460 lung, 106%; in the experiment with HOP-92 NSCLC it was 94.8%. The growth in the experiment on NCI-H522 lung is 93.4%; in the experiment with A549/ATCC NSCLC, 98%; with 786-0 renal, 97.8%; in the experiment on COLO 205 colon it was 114%.
